In PubChem BioAssay (NCI):
About 83,000 compounds went through this panel and 20% of them were active in at least one assay; those are over-represented in the sample as a whole.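 Method: cells in 96-well plates; compound added at one concentration; 48 h incubation; percent growth measured; values under 10 scored active.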 Values without a mark were called inactive. Activity calls are given as the source filed them.

Tests used:
Assay in all cases: NCI-60 one-dose screen, 48 h (100 = growth as untreated, 0 = no growth, -100 = all killed)
Conditions in all cases: 10 µM unless noted
DU-145 prostate = test system: DU-145 prostate
K-562 leukemia = test system: K-562 leukemia
MALME-3M melanoma = test system: MALME-3M melanoma
MDA-MB-231 breast = test system: MDA-MB-231 breast
RXF 393 renal = test system: RXF 393 renal
SF-268 CNS = test system: SF-268 CNS
SF-539 CNS = test system: SF-539 CNS
UACC-257 melanoma = test system: UACC-257 melanoma
M14 melanoma = test system: M14 melanoma
HCT-15 colon = test system: HCT-15 colon
HT29 colon = test system: HT29 colon
SNB-75 CNS = test system: SNB-75 CNS
SNB-19 CNS = test system: SNB-19 CNS
U251 CNS = test system: U251 CNS
PC-3 prostate = test system: PC-3 prostate
UACC-62 melanoma = test system: UACC-62 melanoma
LOX IMVI melanoma = test system: LOX IMVI melanoma
SK-MEL-28 melanoma = test system: SK-MEL-28 melanoma
SK-MEL-5 melanoma = test system: SK-MEL-5 melanoma

SMILES	growth (DU-145 prostate)	growth (K-562 leukemia)	growth (MALME-3M melanoma)	growth (MDA-MB-231 breast)	growth (RXF 393 renal)	growth (SF-268 CNS)	growth (SF-539 CNS)	growth (UACC-257 melanoma)	growth (M14 melanoma)	growth (HCT-15 colon)	growth (HT29 colon)	growth (SNB-75 CNS)	growth (SNB-19 CNS)	growth (U251 CNS)	growth (PC-3 prostate)	growth (UACC-62 melanoma)	growth (LOX IMVI melanoma)	growth (SK-MEL-28 melanoma)	growth (SK-MEL-5 melanoma)
Cc1ccc(-c2ccc(Nc3ccccc3)nn2)cc1S(N)(=O)=O	85.2%	21.3%	73.5%	89.2%	91.8%	97.4%	82.3%	96.4%	83.2%	65.9%	70.9%	87.1%	106%	93.7%	93.8%	89%	73.7%	89.1%	–
COc1cc(-c2cc(-c3nc4ccccc4[nH]3)[nH]n2)cc(OC)c1OC	50.4%	4.51% (active)	28%	66.2%	49.2%	72.5%	74.8%	44%	39.4%	48.8%	69.3%	51.9%	86.9%	55.8%	5.47% (active)	34.5%	–	61.8%	-44.4% (active)
COc1cc(-c2nc(-c3ccccc3)c(-c3ccccc3)[nH]2)cc(OC)c1O	-23.5% (active)	3.86% (active)	-28.9% (active)	0.0647% (active)	-48.8% (active)	4.5% (active)	0.938% (active)	6.33% (active)	-18.8% (active)	11.1%	0.965% (active)	29.7%	20.1%	5.45% (active)	-58.6% (active)	-60.6% (active)	-47.7% (active)	-4.06% (active)	-8.78% (active)
Nc1c(C(=O)Nc2cccc(Cl)c2)sc2ncc(Cl)cc12	56.7%	80.6%	69.8%	83.7%	83.5%	63.5%	60.8%	100%	88.2%	80.7%	90.3%	59.6%	105%	–	95.7%	95.5%	44.8%	91.7%	94.3%
COc1ccc2nc(-c3cc(-c4cc(OC)c(OC)c(OC)c4)n[nH]3)[nH]c2c1	11.8%	-10.7% (active)	-40.4% (active)	36.2%	45.8%	10.7%	34.4%	-13.4% (active)	9.11% (active)	15.1%	42.7%	-2.76% (active)	50.1%	–	-22.8% (active)	-53.6% (active)	–	-17.6% (active)	–
COc1ccc(-c2cc(/C=C/C(=O)c3ccc(N)cc3)[nH]n2)cc1	11.9%	-2.07% (active)	54.3%	35.7%	20%	17%	1.33% (active)	58.9%	23%	17%	10.4%	-0.764% (active)	27.6%	14.4%	26.4%	24.7%	–	34.6%	–
COc1cc2c(cc1OC)C(=O)/C(=C/c1cc(-c3ccc4c(c3)OCO4)n[nH]1)C2	1.19% (active)	-41.5% (active)	43.7%	24.6%	-39.8% (active)	-53.4% (active)	-80.9% (active)	77.1%	5.68% (active)	-39.9% (active)	-29.5% (active)	-4.64% (active)	9.31% (active)	-75.5% (active)	-65.7% (active)	25.8%	–	0.563% (active)	48.4%
Oc1cc(/C=C/c2nc(N3CCOCC3)c3cc(Cl)c(Cl)cc3n2)cc(O)c1O	104%	81.5%	107%	106%	98.8%	108%	94.1%	99.8%	102%	98.9%	120%	91.5%	102%	–	101%	98.8%	106%	109%	90%
O=c1c2sc3ncc(Br)cc3c2ncn1-c1cccc(Cl)c1	53.3%	81.9%	52.5%	49.5%	73.6%	64.1%	81.4%	88.4%	76%	88.5%	71.5%	16.4%	89.5%	33.4%	81.9%	80.3%	–	78%	76.2%
